Results with a measured potency or affinity are listed apart. Records with an inconclusive call do not appear. The source made the active and inactive calls.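 The calls were made as follows: active = luminescence drop in HepG2 cells whose fitted half-effect dose is at most twice the top valid dose; inconclusive = flat curve with 30 to 70% signal loss, or unreliable fit; inactive = the rest.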

The nature of this experiment: HepG2 hepatoma cell viability loss – plate reader, dry powder, cytotoxicity control, dose response (AID 651947). The settings on record: ATP luminescence (CellTiter-Glo), 48 h, stronger effect = lower value; at 26 µM unless noted.
Regarding `FC(F)(F)Oc1ccccc1-c1nnc(SCc2ccccc2)o1`, the max activity was -9.41% [at 6 µM] (inactive).

With `Fc1ccc(CSc2nnc(-c3ccc(Cl)cc3)o2)cc1`, the max activity was -47.5% [at 12 µM] (inactive). For `Fc1ccc(Cn2cc(CSc3nnc(C4CCC4)o3)nn2)cc1` the value was -41.8% [at 0.38 µM] (inactive); for `c1ccc(-c2nnc(SCc3cscn3)o2)cc1`, -61.2% [at 12 µM] (inactive). For `c1ccc(-c2nnc(SCc3ncco3)o2)cc1` the value was 8.06% [at 0.195 µM] (inactive); for `COc1ccccc1-c1nnc(SCc2ccccn2)o1`, -21.6% (inactive); for `c1ccc(-c2nnc(SCc3cccnc3)o2)cc1`, 17.3% (inactive). On to `COCCOCCSc1nnc(-c2ccccc2)o1`, for which the max activity was -8.39% [at 1.6 µM] (inactive). As to `FC(F)(F)Oc1cccc(-c2nnc(SCc3ccccc3)o2)c1`, the max activity was -17.6% [at 0.195 µM] (inactive).

On to `COc1ccc(-c2nnc(SCc3ccccc3)o2)cc1`, for which the max activity is -23.7% [at 6 µM] (inactive). Take `O=S(Cc1ccccc1)c1nnc(-c2ccccc2)o1` (stereo not given): the max activity is -53.1% (inactive). As for `Fc1ccc(-c2nnc(SCc3ccccc3)o2)cc1`, the max activity was 14.5% (inactive).

With `FC(F)(F)Oc1ccc(-c2nnc(SCc3ccccc3)o2)cc1`, the max activity was 21.1% [at 12 µM] (inactive). With `Fc1ccccc1CSc1nnc(-c2ccccc2)o1` the figure was -57.5% (inactive); with `Clc1ccccc1CSc1nnc(-c2ccccc2)o1`, 17.5% [at 0.195 µM] (inactive); with `c1ccc(CSc2nnc(-c3ccco3)o2)cc1`, -42.4% [at 6 µM] (inactive). For `O=C(Cc1ccccc1)C(C(=O)c1nnc(-c2ccccc2)o1)c1ccccc1` (stereo not given) the value was -29.7% (inactive); for `c1ccc(CSc2nnc(-c3ccncc3)o2)cc1`, -43.6% [at 0.38 µM] (inactive); for `Brc1ccc(CSc2nnc(-c3ccccc3)o2)cc1`, 32.4% [at 6 µM] (inactive).

`FC(F)(F)c1ccc(-c2nnc(SCc3ccccc3)o2)cc1`: the max activity was 17.4% [at 3 µM] (inactive). With `N#Cc1ccc(-c2nnc(SCc3ccccc3)o2)cc1` the figure was 15.9% [at 1.6 µM] (inactive); with `Cc1ccc(-c2nnc(SCc3ccccc3)o2)cc1`, 15.2% [at 3 µM] (inactive). For `Fc1ccc(-c2nnc(SCc3ccccn3)o2)cc1` the value was -30.7% [at 1.6 µM] (inactive); for `N#Cc1ccccc1CSc1nnc(-c2ccccc2)o1`, 22.9% [at 3 µM] (inactive). In the case of `CN(Cc1ccccc1)c1nnc(-c2ccccc2)o1`, the max activity is -28.2% (inactive). With `c1ccc(CSc2nnc(-c3cnco3)o2)cc1` the figure was -31.7% [at 12 µM] (inactive); with `Fc1ccc(-c2nnc(SCc3cn(-c4ccccc4)nn3)o2)cc1`, -8.15% (inactive).

As for `CS(=O)(=O)c1cccc(-c2nnc(SCc3ccccc3)o2)c1`, the max activity is 26.3% [at 0.8 µM] (inactive). With `Fc1ccc(-c2nnc(SCc3cn(Cc4ccccc4)nn3)o2)cc1` the figure was 22.1% [at 3 µM] (inactive); with `COc1ccc(CSc2nnc(-c3ccc(Cl)cc3)o2)nc1`, 20.3% [at 0.8 µM] (inactive). Take `c1ccc(-c2nnc(SCc3ccccn3)o2)cc1`: the max activity is 18.8% (inactive). For `c1ccc(CSc2nnc(-c3ccccn3)o2)cc1`, the max activity was -20.9% [at 1.6 µM] (inactive). For `COc1ccccc1-c1nnc(SCc2ccccc2)o1` the value was -18.4% [at 0.195 µM] (inactive); for `CC(C)c1nnc(SCc2ccccc2)o1`, 28.6% [at 0.38 µM] (inactive). For the compound `c1ccc(CNc2nnc(-c3ccccc3)o2)cc1`, the max activity is 25.5% [at 0.195 µM] (inactive).

These data come from PubChem BioAssay AID651947 (Broad Institute, 2012).
